Assay in all cases: NCI-60 one-dose screen, 48 h (100 = growth as untreated, 0 = no growth, -100 = all killed)
Common to all, as to conditions: 10 µM unless noted

The subject of assay [1] is NCI-H23 lung.
Assay [2] has as its system NCI-H226 lung.
In assay [3] the test system is NCI-H322M lung.
For assay [4], the system named is HOP-62 NSCLC.
Assay [5] has as its system NCI-H460 lung.
For assay [6], the system named is HOP-92 NSCLC.
For assay [7], the system named is NCI-H522 lung.
The test system of assay [8] is A549/ATCC NSCLC.
For assay [9], the system named is 786-0 renal.
Assay [10] relates to COLO 205 colon.
The subject of assay [11] is DU-145 prostate.
In assay [12] the test system is K-562 leukemia.
Assay [13] has as its system MALME-3M melanoma.
The subject of assay [14] is MDA-MB-231 breast.
Assay [15] has as its system RXF 393 renal.
Assay [16] relates to SF-268 CNS.
In assay [17] the test system is SF-295 CNS.
Assay [18] deals with SF-539 CNS.
The test system of assay [19] is UACC-257 melanoma.
The test system of assay [20] is M14 melanoma.

About 83,000 compounds went through this panel and 20% of them were active in at least one assay; those are over-represented in the sample as a whole.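 In brief: 96-well plates, 48 h treatment, single concentration, percent growth endpoint.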 Unmarked numbers belong to inactive results. Activity calls are given as the source filed them. How the source made its calls: active means growth percent below 10; inactive means the rest.

Regarding `COc1ccc(C(=O)/C=C/c2ccc(OCc3ccccc3)c(OC)c2)cc1OC`, the growth was 59.8% in assay [1]; 75.8% in [2]; 43.2% in [3]; 31.4% in assay [4]; 47% in assay [5]; 11.5% in assay [6]. Moreover, the growth was 28.9% in assay [7]; 13.6% in [8]; 87.9% in assay [9]; 74.6% in [10]; 36.7% in assay [11]; 20.7% in assay [12]. Moreover, the growth was 56.4% in [13]; 55.3% in assay [14]; 75.1% in [15]; 43.8% in assay [16]; 57.1% in [17]; 83.3% in [18]. The growth was 63.2% in [19] and 83.1% in assay [20].
As to `COc1ccc(/C=C/C(=O)c2ccc(OC)c(OC)c2)cc1O`, the growth in [1] was 73.1%; in [2], 86.3%; in assay [3], 78.6%; in [4], 39.7%; in assay [5] it was 44.2%; in [6], 29.1%. For the same compound, the growth in assay [7] is 51.9%; in [8], 26.4%; in assay [9], 98.2%; in assay [10] it was 104%; in assay [11], 21%; in assay [12], 14.7%. The growth is 90.9% in assay [13]; 73% in [14]; 72.1% in assay [15]; 80.7% in [16]; 104% in assay [17]; 79.8% in assay [18]. In addition, the growth in [19] was 96.6%; in [20], 97.7%.
Take `COc1ccccc1C(C[N+](=O)[O-])c1c(-c2ccccc2)[nH]c2cc(C)ccc12` (stereo not given): the growth was 68.4% in [1]; 53.1% in assay [2]; 90.4% in assay [3]; 71.9% in assay [4]; 85.2% in assay [5]; 64.4% in assay [6]. The growth is 27.8% in [7]; 61.8% in assay [8]; 86.8% in assay [9]; 78.4% in [10]; 101% in assay [11]; 8.66% (active) in assay [12]. Moreover, the growth in assay [13] was 61.2%; in [14], 55.4%; in [15], 74.7%; in [16], 78.6%; in assay [17], 54.1%; in [18], 84.2%. For the same compound, the growth in assay [19] was 83%; in assay [20], 45.6%.
Consider `O=C(Nc1nc(-c2ccc(Br)cc2)cs1)c1cc(-c2ccc(Br)cc2)nc2ccc(Cl)cc12`, for which the growth in [1] is 69.7%; in [2] it was 76.3%; in [3], 89.9%; in [4] it was 80.1%; in assay [5] it was 88.3%; in assay [6], 71.7%. In addition, the growth in assay [7] was 76.9%; in assay [8] it was 84.8%; in assay [9] it was 94.3%; in assay [10], 84.5%; in assay [11], 92.6%; in assay [12], 56.6%. Besides, the growth in assay [13] is 105%; in assay [14], 74.1%; in assay [15], 100%; in assay [16], 85%; in assay [17], 97.8%; in assay [18] it was 99.1%. The growth in assay [19] is 101%; in assay [20], 99.1%.
`Fc1ccc(-n2cc(COc3ncnc4sc5c(c34)CCCC5)nn2)cc1Cl`: the growth in assay [1] was 96.8%; in assay [2], 94.4%; in [3], 100%; in assay [4] it was 96.3%; in [5], 102%; in [6], 109%. The growth in [7] is 84%; in assay [8], 98.4%; in [9] it was 98.1%; in assay [10], 109%; in [11], 105%; in [12], 95.5%. The growth was 92.1% in assay [13]; 95.8% in [14]; 103% in assay [15]; 95.8% in assay [16]; 105% in assay [17]; 98.8% in [18]. The growth in [19] is 102%; in [20], 94.2%.
On to `COc1ccc(-n2cc(-c3cc(OC)c(OC)c(OC)c3)n(C(C)=O)c2=O)cc1`, for which the growth in [1] was 95%; in [2] it was 94.6%; in assay [3] it was 78.8%; in assay [4], 126%; in [5], 109%; in assay [6], 85.7%. Moreover, the growth in assay [7] was 77.4%; in assay [8], 99.8%; in assay [9] it was 64.5%; in assay [10], 91.5%; in [11], 109%; in assay [12], 92.9%. The growth is 79.4% in assay [13]; 86.4% in [14]; 111% in [15]; 94.7% in [16]; 82.1% in [17]; 90.2% in assay [18]. For the same compound, the growth in assay [19] was 90.3%; in assay [20] it was 111%.
With `O=C(Nc1ccc2cc3ccc(NC(=O)N4CCCCCC4)cc3nc2c1)N1CCCCCC1`, the growth in assay [1] was -39% (active); in assay [2] it was -58.5% (active); in [3], 31.4%; in assay [4], -47.4% (active); in assay [5], -55.6% (active); in assay [6] it was -77.8% (active). The growth in assay [7] was -70.4% (active); in assay [8] it was -11.3% (active); in [9], -57.9% (active); in assay [10], -48.8% (active); in [11], -25.7% (active); in [12] it was -11.1% (active). The growth is -85.3% (active) in assay [13]; -69.1% (active) in assay [14]; -76.3% (active) in [15]; -41.3% (active) in [16]; -79.4% (active) in assay [17]; -71.1% (active) in [18]. The growth was -75.7% (active) in [19] and -66.2% (active) in [20].
For `Cc1cc(C)n(Nc2nc3ccccc3[nH]c2=O)c(=O)c1C#N`, the growth in assay [1] is 89.8%; in [2], 89%; in [3], 100%; in assay [4], 93%; in assay [5], 100%; in [6], 76.2%. For the same compound, the growth is 93.3% in [7]; 96.9% in assay [8]; 96.5% in assay [9]; 113% in [10]; 101% in [11]; 94.3% in assay [12]. Also, the growth in assay [13] is 91.7%; in assay [14], 80.6%; in [15], 97.9%; in [16] it was 92.9%; in [17] it was 95.6%; in assay [18], 87.2%. Further, the growth in assay [19] is 97.6%; in assay [20], 98.8%.

These data come from PubChem BioAssay (NCI).
